Screens from PubChem BioAssay.
DRD3 agonist = agonists of human D3 dopamine receptor; 0.58% of 410,000 active; P35462; D3R DiscoveRx beta-arrestin cells, luminescence, 90 min; max activation, %; in the data active = max activation above about 30%; note: 0% is about no effect
Target sequence (P35462 whole entry, looked up): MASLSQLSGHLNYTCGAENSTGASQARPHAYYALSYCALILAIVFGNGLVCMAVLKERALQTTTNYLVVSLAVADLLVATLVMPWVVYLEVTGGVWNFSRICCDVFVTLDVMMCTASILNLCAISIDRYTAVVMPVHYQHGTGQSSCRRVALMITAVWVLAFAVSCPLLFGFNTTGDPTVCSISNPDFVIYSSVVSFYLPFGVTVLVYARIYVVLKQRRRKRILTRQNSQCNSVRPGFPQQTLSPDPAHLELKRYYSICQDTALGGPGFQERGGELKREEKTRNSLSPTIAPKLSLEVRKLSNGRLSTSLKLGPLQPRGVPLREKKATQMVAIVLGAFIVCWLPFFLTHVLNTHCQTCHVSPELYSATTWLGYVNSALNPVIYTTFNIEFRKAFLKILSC
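Agonist mode: compounds and dopamine controls were applied to plated cells for 90 min at 37 degrees C after an overnight attachment at 1500 cells/well. Luminescent read-out followed 30 - 60 minutes at room temperature with DiscoveRx detection reagent.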
RGS4 inhibitor = blocks human RGS4-accelerated GTP hydrolysis; Potency, µM (doses to about 114 µM), without a hit: at the highest dose activity change, negative = inhibition, actives largely listed as inhibitors; Transcreener GDP fluorescence polarization, RGS4-accelerated GTP hydrolysis; P49798; 0.039% of 390,000 active; note: potency is the fitted concentration of half-maximal effect; % is set by controls: 0 for no effect and ±100 for the full control effect; nearly all actives have a fitted effect of over 75% in size
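MLSMR compounds (23 nl, pin-transferred) preincubated 10 min at room temperature with a 500nM (2x) first reagent, then RGS4 at 900nM (2x) plus Transcreener GDP mix added; fluorescence polarization (620/688 nm) read before and after 90 min at 30 °C.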
BRCA1 expr up = activators of BRCA1 expression | MCF7-BRCA1-FFLuc reporter, luminescence, 48 h; response scale: scaled: vehicle 0%, 10 µM genistein 100% | Potency, µM (highest dose often 46.1 µM), for the others: top-dose activation, usual class: activators | 1.1% of 380,000 active | AID 624202; note: potency is the fitted concentration of half-maximal effect; nearly all actives have a fitted effect of over 80% in size
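Activators of BRCA1 expression were detected as increased firefly luciferase luminescence in engineered MCF7 cells after 48 h compound incubation. Signals were scaled to genistein 10 microM as full activation.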
PTHR1 agonist = activates the human parathyroid hormone receptor PTHR1. 0.075% of 410,000 active. HEK293 GP2 PTHR1 cells, GloSensor cAMP luminescence, 1 h. Potency, µM (series often up to 115 µM), for inactives: top-dose activation, actives largely listed as activators. Q03431. AID 743266; note: potency is the fitted concentration of half-maximal effect; nearly all actives have a fitted effect of over 55% in size
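HEK-293-derived GP2 cells expressing PTHR1 and a GloSensor cAMP reporter, 3,000/well, plated overnight, given luciferin plus IBMX (each 0.5 mM as added) for 1 h at 37 °C, then compound for 1 h at 37 °C. Luminescence was read after 15 min at room temperature.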
DRD3 antagonist = D3 dopamine receptor (human) antagonism; 2.5% of 360,000 active; AID 652054; D3R cells, DiscoveRx beta-arrestin luminescence, antagonist mode; active compounds read low; max response, negative = inhibition, %; P35462; in the data active = max response below about -50%; note: % is set by controls: 0 for no effect and ±100 for the full control effect
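Cells expressing the human receptor were seeded at 1500 cells/well, incubated overnight at 37 degrees C in 5% CO2, then exposed to library compounds with dopamine controls for 90 minutes at 37 degrees C before luminescent detection.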
B2AR arrestin = recruits beta-arrestin to the human beta2-adrenergic receptor; P07550; beta-arrestin recruitment to beta2AR, cell-based reporter; Potency, µM (highest dose often 46.1 µM), without a hit: at the highest dose activation, hits mostly activators; 0.02% of 330,000 active; AID 492947;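 note: potency is the fitted concentration of half-maximal effect; 0% = DMSO controls and full agonism = EC100 isoproterenol or metaproterenol; nearly all actives have a fitted effect of over 65% in size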
Starred values were filed as active, the others as inactive; i = inactive; u = inconclusive; x = no result given; [ ] = remark or other dose. Hits are enriched below; roughly 3.7% of the tested compounds scored in any of these assays. Unless noted, calls come from the whole dose curve; as a rule, active = well fitted curve in the direction sought with a large enough effect; inconclusive = small, poorly fitted or top-dose-only effect, or another doubt; inactive = no such curve, though single readings can be large; an effect the other way counts as inactive or inconclusive.

SMILES	DRD3 agonist	RGS4 inhibitor	BRCA1 expr up	PTHR1 agonist	DRD3 antagonist	B2AR arrestin
Cc1ccc2cc3cc(C(=O)NC4CC4)oc3nc2c1	0.1	-17.2%	58.7%	-17.2%	5.0	-1.5%
COc1ccc(-c2cc(C(=O)OCC(=O)NC(C)C)c3ccccc3n2)cc1	-10.0	49.3%	68.0%	-12.4%	-4.0	0.2%
O=C(CSc1ncn(-c2ccccc2)n1)Nc1nc2c(s1)CCCC2	4.1	-24.2%	2.0%	-7.5%[57.5 µM]	7.7	-0.2%
O=C(COC(=O)c1cccnc1Nc1ccccc1F)NCCN1C(=O)CSC1=O	-1.7	12.2%	-2.8%	-21.8%[57.5 µM]	-56.5*	0.3%
CSc1ccc(OC2(C)CCN(Cc3cc4ccccc4o3)C2)cc1 (stereo not given)	-4.7	x	15.9%	i	-74.1*	x
COc1ccc(CNCCC(c2ccccc2)c2ccc3c(c2)OCO3)cc1 (stereo not given)	-19.6	-16.3%	-85.6%	-23.2%	-73.6*	0.0%
COc1ccc2nc(N(CCN(C)C)C(=O)/C=C/c3cccs3)sc2c1	-12.5	-12.1%	-43.5%	i	-1.0	0.5%
CCC(C)(C)N1CC(=O)N(Cc2ccccc2)C(c2ccc(OC)cc2)C1=O (stereo not given)	1.0	1.1%	2.0%	-4.4%	-51.8*	-0.3%
CC[C@]12c3[nH]c4cc(-c5ccco5)ccc4c3CCN1C(=O)[C@@H](CC(=O)NCC13CC4CC(CC(C4)C1)C3)C[C@@H]2C(=O)N1CCN(C(=O)C2CC2)CC1	-45.7	-16.9%	-68.0%	-7.1%	-53.7*	0.3%
CCOc1ccc(NC(=O)CN2C(=O)NC(C)(c3ccc4c(c3)OCCCO4)C2=O)cc1OCC (stereo not given)	3.1	-19.7%	-35.9%	-2.4%	7.1	x
COc1ccc(CCNC(=O)c2cc3c(C)nccc3[nH]c2=O)cc1OC	6.1	-6.2%	0.0%	-7.1%	24.2	0.1%
COC(=O)c1ccc(C(=O)OC)c(NC(=O)CSc2cccc[n+]2[O-])c1	-11.0	u	-6.8%	-35.2%	u	5.01µM*
COC(=O)c1cnc(NC(=O)C2(C)CCCN(C(C)=O)C2)s1 (stereo not given)	12.7	x	-3.5%	-22.6%	u	x
Cc1ccc(S(=O)(=O)N2CCC(C)CC2)cc1	7.7	8.1%	2.3%	-12.5%	4.5	-0.2%
COc1ccc2[nH]c3c(c2c1)CCN1C(=O)C(CC(=O)NCCC2=CCCCC2)C[C@H](C(=O)N2CCOCC2)[C@@]31CCC1CCCC1 (stereo not given in full)	29.6	-15.2%	-6.9%	-17.7%	-52.2*	-0.9%
Cc1ccc(C(NC(=O)C2CCN(CCOc3ccc(Cl)cc3)CC2)c2ccccn2)cc1 (stereo not given)	-12.3	x	-21.9%	i	-94.5*	x
O=C(O)CC/C(=N\Nc1ccc(S(=O)(=O)N2CCOCC2)cc1[N+](=O)[O-])c1cccs1	-10.0	11.7%	-2.5%	-23.7%	-62.5*	-0.7%
COc1ccc(/C=C2/CSC/C(=C/c3ccc(OC)c(OC)c3)C2=O)cc1OC	0.8	-33.4%	-85.1%	-31.9%	-50.2*	x
Cc1nc2c(OCCOc3ccccc3)cccn2c1N(C)C(=O)CCC1CCCC1	-0.5	x	0.8%	-49.2%	8.2	x
O=C(CNC(=O)c1ccco1)OCC(=O)c1ccc(Cl)cc1	-0.2	22.8%	-8.0%	i	23.2	0.5%
CC(NC(=O)c1cc(COc2c(F)cccc2F)on1)c1cnn(-c2ccccc2)c1 (stereo not given)	8.4	-13.6%	7.08µM*	-46.2%	12.9	-0.8%
CCOC(=O)C1CCCN(CCC(=O)Nc2ccccc2)C1 (stereo not given)	-13.3	-11.4%	-17.6%	i	-8.0	-0.1%
CC(=O)c1ccc(C(=O)N2CCc3c([nH]c4ccccc34)C2c2cccc(C)n2)s1 (stereo not given)	-33.2	-3.2%	-10.6%	-17.1%	-56.5*	0.3%
CCN(CC)C(=O)C1CCN(Cc2ccc(OCc3ccccc3)cc2)CC1	-5.7	8.4%	0.1%	-37.3%	5.4	0.3%
Cc1ccc(S(=O)(=O)N2CCCCC2)cc1NC(=O)CSc1nnc(C2CC2)n1C	-8.3	1.1%	-17.5%	i	-71.4*	-0.2%
CC(=O)NC(Cc1c[nH]c2ccccc12)C(=O)OCC(=O)Nc1cc(C)on1 (stereo not given)	0.1	-42.2%[56.9 µM]	-22.1%	i	5.5	0.0%
CN=c1scc(C)n1/N=C/c1ccc(O)cc1	5.5	2.1%	u	-80.0%[57.5 µM]	13.6	0.3%
